This passage reports Potency results from PubChem BioAssay AID1671189 (National Center for Advancing Translational Sciences (NCATS), 2021).

“And” between values parts separate entries of the source, which are not always exact repeats. Equal values may be shown once. About 70 (6%) of roughly 1,100 compounds were called active. Where a call stands in place of a potency, no number is given. About 22% were inconclusive and are not listed. Calls follow the shape of the dose curve; as a rule, active = well fitted curve in the direction sought with a large enough effect; inconclusive = small, poorly fitted or top-dose-only effect, or another doubt; inactive = no such curve, though single readings can be large or run the other way. Only a selection was taken, and actives are over-represented in it overall.
Potency is read from the fitted curve at half-maximal effect.

Polyunsaturated fatty acid lipoxygenase ALOX12 (Homo sapiens), sequence (P18054 whole entry, looked up): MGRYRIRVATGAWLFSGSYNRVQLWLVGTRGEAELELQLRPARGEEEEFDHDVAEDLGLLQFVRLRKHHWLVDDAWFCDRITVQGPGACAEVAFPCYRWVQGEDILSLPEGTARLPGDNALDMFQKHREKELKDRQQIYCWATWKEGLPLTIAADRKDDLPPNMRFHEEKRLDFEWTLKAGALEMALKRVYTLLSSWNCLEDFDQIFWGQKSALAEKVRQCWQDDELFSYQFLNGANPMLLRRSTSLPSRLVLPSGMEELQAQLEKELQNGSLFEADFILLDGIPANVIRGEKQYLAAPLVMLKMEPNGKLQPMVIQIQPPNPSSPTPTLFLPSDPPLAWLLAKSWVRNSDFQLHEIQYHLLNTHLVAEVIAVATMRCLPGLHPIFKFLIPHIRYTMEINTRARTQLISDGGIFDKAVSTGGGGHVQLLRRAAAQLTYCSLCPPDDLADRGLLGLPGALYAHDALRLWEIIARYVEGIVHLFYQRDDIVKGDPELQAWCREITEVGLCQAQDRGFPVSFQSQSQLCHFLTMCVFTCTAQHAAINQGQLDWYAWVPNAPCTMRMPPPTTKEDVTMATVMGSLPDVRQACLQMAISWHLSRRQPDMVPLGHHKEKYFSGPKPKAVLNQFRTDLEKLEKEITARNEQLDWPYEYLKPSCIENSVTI

The target in this assay is Polyunsaturated fatty acid lipoxygenase ALOX12 (Homo sapiens) (UniProt P18054). Put plainly: Confirmatory qHTS assay for inhibitors of human arachidonate 12S-lipoxygenase (ALOX12): Round 2. To be noted: purified human 12-LOX, xylenol orange absorbance; series mostly up to 125 µM. In outline:
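Purified human enzyme (150 nM) in 25 mM Hepes, 0.01% Triton X-100, pH 7.0, preincubated 15 min with compound, then 40 uM arachidonic acid for 30 min at room temperature. Hydroperoxide detected by Fe-XO, read as 573/405 nm absorbance ratio.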
Consider `O=C1CCN(C(=O)[C@@H]2CCCN2Cc2ccc(C(F)(F)F)cc2)CCCCCCN1`, for which the Potency entry is “inactive”.
Under `CC(=O)N1CC2(CCCN(CC3CCCCC3)C2)Cc2ccccc21` (stereo unspecified) stands “inactive”; under `COc1ccc(CNc2ncnc3c2CN(C2CCNCC2)C(=O)CN3C)cc1`, “inactive”; under `CCC(C)Cn1c(/C=C/c2ccccc2)nc2ccccc21` (stereo unspecified), “inactive”.
`C[S+](=O)([O-])N1Cc2ccccc2CC2(CCCCN2CC2CCNCC2)C1` (stereo unspecified): the Potency result was “inactive”.
For the molecule `NC(=O)c1cccc(CN2CCC3(CC2)Cc2ccccc2N(C(=O)c2ccc(Cl)cc2)C3)c1`, the Potency was 22.1 µM (active).
For the molecule `COC(=O)[C@H](c1ccccc1Cl)N1CCc2sccc2C1`, the Potency result is “inactive”.
Under `CNc1oc(C2CCCC2)nc1C#N` stands “inactive”.
As to `Cc1ccc(CN2CCc3oc(C)c(C(=O)N4CCSCC4)c3C2)cc1`, the Potency result is “inactive”.
With `CN1CCC2(Cc3ccccc3CN(C(=O)Cc3cccc(Cl)c3)C2)C1` (stereo unspecified), the Potency result was “inactive”.
Regarding `Cn1nc(C2CCNC2)c2c(C(=O)NCc3ccncc3)cc(C3CC3)nc21` (stereo unspecified), the Potency entry was “inactive”.
Under `Cc1cc(C)cc(CN2CCC3(Cc4ccccc4CNC3=O)C2)c1` (stereo unspecified) stands “inactive”; under `CN1CC(=O)N(C2CCCNC2)Cc2c(NCC3CCCCCC3)ncnc21` (stereo unspecified), “inactive”.
As for `COc1cccc(N2C(=O)NC(=NC3CCCCC3)C23CCCN(C(=O)c2ccccc2)C3)c1` (stereo unspecified), the Potency entry is “inactive”.
For `O=C(C1CCCC1)N1Cc2ccccc2CC2(CCN(Cc3ccncc3)C2)C1` (stereo unspecified), the Potency entry was “inactive”.
Take `CN1CCC(C(=O)N2Cc3ccccc3OC3(CCN(C(=O)N(C)C)CC3)C2)CC1`: the Potency entry was “inactive”.
`O=[S+]([O-])(Nc1ccc(N2CCNCC2)cc1)c1ccc(NCc2ccc(Br)cc2O)cc1`: the Potency was 21.7 µM (active).
As to `CCC(=O)NC(c1cc(Cl)c2cccnc2c1O)C(C)C` (stereo unspecified), the Potency is 10.9 µM (active).
Regarding `Cc1ccc(CN2CCC3(CC2)Cc2ccccc2CNC3=O)cc1C`, the Potency result was “inactive”.
Then `O=C1NCc2ccccc2CC12CCN(Cc1ccc(Br)cc1)C2` (stereo unspecified), with 17.5 µM (active).
For `CSc1ccc(-c2ccc(C=O)cc2)cc1`, the Potency result is “inactive”.
Turning to `Cc1cccc(-c2cnc3n[nH]c(-c4ccc5c(c4)OCO5)c3n2)c1`, the Potency entry is “inactive”.
Then `NCc1cccc(-c2cc(C(F)(F)F)ccc2Cl)c1`, with “inactive”; and `O=C(c1ccc(C(F)(F)F)cc1)N1CCC2(CC1)C(=NC1CCCCC1)NC(=O)N2c1cc(F)cc(F)c1`, with “inactive”; and `OC1(CN2CCN(c3nccs3)CC2)CCCNC1` (stereo unspecified), with “inactive”.
In the case of `O=C(c1ccc(Cl)cc1)N1CC2(CCCN(Cc3ccccn3)C2)Cc2ccccc21` (stereo unspecified), the Potency entry is “inactive”.
On to `Cc1n[nH]c(C)c1CN1CCC2(CC1)CCN(C1CCOCC1)CC2CO` (stereo unspecified), for which the Potency entry was “inactive”.
Then `O=C(c1cc(-c2ccco2)nn1-c1cccc(Cl)c1)N1CCCCC1`, with 9.68 µM (active).
Regarding `COc1cccc(CC(=O)N2CC(CO)C3(CCNCC3)C2)c1` (stereo unspecified), the Potency result was “inactive”.
As to `C=CCn1cc(CN(Cc2ccco2)Cc2cccs2)c(C)n1`, the Potency is 10 µM (active).
`O=C(c1cc(C2CC2)nc2c1c(C1CCCN1)nn2-c1ccccc1)N1CCC(F)CC1` (stereo unspecified): the Potency result was “inactive”.
Regarding `CCOc1ccc(CN2CCC3(Cc4ccccc4CNC3=O)C2)cc1` (stereo unspecified), the Potency result is “inactive”.
In the case of `O=C(c1ccccc1)N1CCn2c(nnc2C2CCNCC2)C1`, the Potency entry was “inactive”.
Under `COc1ccc(N2CC3CCC(C2)N3Cc2cccc(Cl)c2)cc1` stands “inactive”.
Turning to `CN1CC(=O)N(C2CCCNC2)Cc2c1ncnc2N1CCN(Cc2ccccc2)CC1` (stereo unspecified), the Potency entry was “inactive”.
Take `O=C(Nc1ccc(Oc2ccccc2)cc1)O[C@@H]1CO[C@H]2[C@@H]1OC[C@@H]2NS(=O)(=O)c1ccc(Cl)cc1`: the Potency is 5.01 µM (active).
`C[C@]1(CO)[C@H]2Cc3sc(NC(=O)c4ccnc(Cl)c4)nc3[C@@H](CC(=O)O)[C@]2(C)CC[C@H]1O`: the Potency entry is “inactive”.
For `CNC(C)c1ccc(Oc2ccccc2)cc1` (stereo unspecified), the Potency entry was “inactive”.
As to `COc1ccc(-c2nc(C3CC3)nc3c2CCN(C(=O)c2ccc(C(F)(F)F)cc2)CC3)cc1`, the Potency result was “inactive”.
On to `CCC(=O)N1Cc2ccccc2CC2(CCCN(CC3CCNCC3)C2)C1` (stereo unspecified), for which the Potency result is “inactive”.
As for `O=C1NC2(Cc3ccccc31)CN(C(=O)c1ccc3c(c1)OCO3)C2`, the Potency entry is “inactive”.
In the case of `COc1ccc(CN2Cc3[nH]cnc3C[C@H]2C(=O)NCc2ccco2)cc1`, the Potency entry is “inactive”.
On to `Cc1ccc(-c2ccccc2CN)c(C)c1`, for which the Potency result is “inactive”.
For the molecule `O=C(c1cc(C2CC2)nc2onc(C3CCCN3)c12)N1CCC(F)CC1` (stereo unspecified), the Potency entry is “inactive”.
Turning to `COc1cccc([S+](=O)([O-])N2CC(Oc3ccc(F)c(F)c3)C2)c1`, the Potency entry was “inactive”.
Under `CC(C)(N)C(=O)N1CCCC(N2CCN(Cc3ccc4c(c3)OCO4)CC2)C1` (stereo unspecified) stands “inactive”; under `NCc1ccccc1-c1ccc(O)cc1`, “inactive”.
Turning to `CC(=O)NCc1cc(Cl)c2cccnc2c1O`, the Potency was 1.93 µM (active).
Then `CN1CC(=O)N(C2CCCNC2)Cc2c(NC3CCC3)ncnc21` (stereo unspecified), with “inactive”; and `O=C(CCC[C@H]1NC[C@@H]2CC1CN(Cc1ccccc1)C2)NCc1ccc(F)cc1`, with “inactive”; and `CC(C)c1ccc(CNC(=O)C2CCN(c3cc(C(F)(F)F)ncn3)CC2)cc1`, with “inactive”.
With `CN1CCCC2(Cc3ccccc3CN(C(=O)c3ccc(Cl)cc3)C2)C1` (stereo unspecified), the Potency entry was “inactive”.
Regarding `CC(C)Nc1ncnc2c1CN(C1CCCNC1)C(=O)CN2C` (stereo unspecified), the Potency entry was “inactive”.
Take `O=C(O)c1cccc(-c2cnc3ccccc3c2)c1`: the Potency result is “inactive”.
Then `CN1CC(=O)N(C2CCNCC2)Cc2c(NCCc3cccc(F)c3)ncnc21`, with “inactive”.
As to `CC(C)C[C@@H](N)C(=O)O`, the Potency entry is “inactive”.
In the case of `CCCCc1ncc(-c2nccn2C2CCNC2)[nH]1` (stereo unspecified), the Potency entry is “inactive”.
For `COc1cccc(CNc2ncnc3c2CN(C2CCCNCC2)C(=O)CN3C)c1` (stereo unspecified), the Potency entry was “inactive”.
For `O=[S+]([O-])(Nc1ccc(N2CCNCC2)cc1)c1ccc(NCc2ccc(Cl)cc2O)cc1`, the Potency is 21.7 µM (active).
Turning to `COc1ccc(C(=O)N2CC(Oc3ccc4c(c3)OCO4)C2)cc1`, the Potency result is “inactive”.
Regarding `CCC(=O)NC(c1ccco1)c1cc(Cl)c2cccnc2c1O` (stereo unspecified), the Potency is 2.17 µM (active).
Under `O=C1Nc2ccccc2CC12CN(CC1CCCC1)C2` stands “inactive”; under `CCC(=O)NC(c1cccs1)c1cc(Cl)c2cccnc2c1O` (stereo unspecified), 1.93 µM (active) and 4.85 µM (active) and 2.43 µM (active).
Regarding `COc1ccc(-c2cc(-c3cccc(CO)c3)cn3cncc23)cc1`, the Potency is 28.2 µM (active).
With `CC(C)C(=O)N1Cc2ccccc2CC2(CCCCN2CC2CCNC2)C1` (stereo unspecified), the Potency entry is “inactive”.
Then `CCCC(=O)N1Cc2ccccc2CC2(CCN(Cc3ccccc3)CC2)C1`, with “inactive”; and `CN1CC(=O)N(C2CCCNC2)Cc2c(NC3CCCCCC3)ncnc21` (stereo unspecified), with “inactive”.
Then `Cc1ccc(CCN2CCCCC23Cc2ccccc2CN(C(=O)CCCC(=O)O)C3)cc1` (stereo unspecified), with “inactive”; and `CCCC(=O)N1Cc2ccccc2CC2(CCN(Cc3ccc(O)cc3)C2)C1` (stereo unspecified), with “inactive”; and `CC(=O)Nc1ccc(CN2CCC(c3nc4ccc(C)cc4c(=O)[nH]3)CC2)cc1`, with “inactive”.
Turning to `O=C1Nc2ccccc2CN(C/C=C/c2ccccc2)C12CCNC2` (stereo unspecified), the Potency entry is “inactive”.
Under `C[S+](=O)([O-])N1CC2(Cc3ccccc3NC2=O)C1` stands “inactive”; under `CC(=O)N1Cc2ccccc2OC2(CCN([S+](C)(=O)[O-])CC2)C1`, “inactive”; under `CCn1cc(-c2ccc(C)cc2)cc1C(=O)N1CCN(c2ccccn2)CC1`, “inactive”.
Then `O=C(NCc1ccncc1)c1cc(C2CC2)nc2c1c(C1CCCN1)nn2-c1ccccc1` (stereo unspecified), with “inactive”; and `O=C1NCc2ccccc2CC12CCN(Cc1cc(O)cc(O)c1)C2` (stereo unspecified), with “inactive”.
`Cc1ccc(CN2CCC3(Cc4ccccc4CNC3=O)C2)cc1C` (stereo unspecified): the Potency entry was “inactive”.
Then `O=C1NC(=NC2CCCC2)C2(CCN(CC3CC3)C2)N1c1cccnc1` (stereo unspecified), with “inactive”.
For `CCCCNc1oc(-c2cccc3ccccc23)nc1C#N`, the Potency was 19.3 µM (active).
Consider `Cc1cc(C(=O)NCc2ccc(F)cc2)c2c(C3CCNC3)noc2n1` (stereo unspecified), for which the Potency result is “inactive”.
Then `CN1CC(=O)N(C2CCCNCC2)Cc2c1ncnc2N1CCC(N2CCCCC2)CC1` (stereo unspecified), with “inactive”; and `CN(C)CCCC(=O)N1Cc2ccccc2CC2(CCCCN2Cc2ccccc2)C1` (stereo unspecified), with “inactive”.
`O=C1NCc2ccccc2CC12CCN(Cc1cccc(Br)c1)C2` (stereo unspecified): the Potency entry is “inactive”.
On to `CC(=O)NC(c1cccs1)c1cc(Cl)c2cccnc2c1O` (stereo unspecified), for which the Potency was 3.06 µM (active).
Take `Cc1ccc(-c2cc(-c3ccc(C)o3)nc(N)c2C#N)cc1`: the Potency is 3.06 µM (active).
For the molecule `COc1ccc(CN2CCCC23Cc2ccccc2CNC3=O)c(O)c1` (stereo unspecified), the Potency result is “inactive”.
Consider `O=C1NCc2ccccc2CC12CCN(Cc1ccc(Cl)cc1)CC2`, for which the Potency result was “inactive”.
Under `CC(=O)N1Cc2ccccc2CC2(CCN(Cc3ccncc3)C2)C1` (stereo unspecified) stands “inactive”; under `CC(C)NC(=O)N1CCC2(CC1)CN(C(=O)Cc1c[nH]c3ccccc13)CCO2`, “inactive”; under `Cc1cc(C(=O)NC2CCNCC2)c2c(C3CCNCC3)noc2n1`, “inactive”.
As to `O=S(=O)(Nc1ncc(CN2CC[C@H]3CNC[C@H]32)cn1)c1ccccc1`, the Potency result is “inactive”.
As to `Cn1nc(C2CCCN2)c2c(C(=O)NCc3ccc(F)cc3)cc(C3CC3)nc21` (stereo unspecified), the Potency entry was “inactive”.
Take `CCOc1cccc(CN2CCC3(Cc4ccccc4CNC3=O)C2)c1` (stereo unspecified): the Potency result was “inactive”.
For `CNC(C)c1cccc(OC)c1` (stereo unspecified), the Potency result was “inactive”.
On to `CCOC(=O)c1c(NC(=O)CSc2nnnn2-c2ccc(OC)cc2)sc(C)c1C`, for which the Potency entry is “inactive”.
`O=C(c1ccc(Cl)cc1)N1CC2(CCCN(Cc3ccc(Cl)cc3)C2)Cc2ccccc21` (stereo unspecified): the Potency is 4.94 µM (active).
With `CNc1nnc(-c2cccc3ccccc23)s1`, the Potency result was “inactive”.
As to `CCC(=O)N1Cc2ccccc2CC2(CCN(Cc3ccncc3)CC2)C1`, the Potency result is “inactive”.
In the case of `CN1CC(=O)N(C2CCCNCC2)Cc2c1ncnc2N1CCCC(O)C1` (stereo unspecified), the Potency entry is “inactive”.
For the molecule `Cn1nc(C2CCCNC2)c2c(C(=O)NCC(F)(F)F)cc(C3CC3)nc21` (stereo unspecified), the Potency entry was “inactive”.
Then `O=C1N[C@@H]2CCN(S(=O)(=O)c3ccc(Cl)cc3)[C@@H]2C(=O)N1c1ccc(Oc2ccccc2)cc1`, with 7.94 µM (active).
In the case of `CC(=O)NC(C)c1cc(Cl)c2cccnc2c1O` (stereo unspecified), the Potency was 6.85 µM (active).
As for `N#Cc1cc2nc(O)c(O)nc2cc1[N+](=O)[O-]`, the Potency entry was “inactive”.
Then `CC[C@@](N)(C(=O)O)c1ccc(C(=O)O)cc1`, with “inactive”; and `CC(=O)NC(c1cccs1)c1cc(Br)c2cccnc2c1O` (stereo unspecified), with “inactive”; and `O=C1NCc2ccccc2CC12CCN(Cc1ccccc1Cl)C2` (stereo unspecified), with “inactive”.
